Assay outcomes: PubChem BioAssay, National Center for Advancing Translational Sciences (NCATS)
This is one part of a sample in which hits are shown more often than they occur.
Shiga toxin inh – Shiga toxin inhibition; Vero cells, Shiga toxin protein synthesis inhibition reporter; AID 2315; 290,000 compounds, 9.2% hits; inhibition, % at 38.7 µM; in the data active = inhibition mostly above about 28%, no sharp cut-off; inactive = mostly below about 43%
AMA1-RON2 inh – inhibitors of Plasmodium falciparum AMA1-RON2 interaction | AlphaScreen AMA1-biotinylated RON2 peptide binding | Potency, µM (series often up to 58.2 µM), usual class: inhibitors | 360,000 compounds, 0.2% hits | AID 720542; active = well fitted inhibition curve with a large enough effect; inconclusive = small, poorly fitted or top-dose-only effect; inactive = no such curve, though single readings can be large or run the other way; note: nearly all actives have a fitted effect of over 45% in size
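AMA1 (3D7) with his tag at 25 nM final met compounds first, then biotinylated RON2 peptide at 25 nM; detection used donor plus acceptor beads, 10 µg/mL apiece, read by AlphaScreen after 30 min at room temperature.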
LASV entry inh – inhibitors of Lassa virus binding or cell entry. Lassa virus pseudotype entry inhibition, cell reporter. Potency, µM (doses to about 37.9 µM), usual class: inhibitors. 300,000 compounds, 1.2% hits; calls by dose curve; tested in HEK293 cells; note: nearly all actives have a fitted effect of over 50% in size
Marburg entry inh – inhibitors of Marburg virus binding or cell entry; Potency, µM (titrated, usually from 37.8 µM), hits mostly inhibitors; AID 540276; 300,000 compounds, 1.8% hits; Marburg virus pseudotyped entry inhibition, cell reporter; calls by dose curve; tested in HEK293 cells
CHX counter – counter-screen hit for Shiga toxin inhibitors, cycloheximide; cell reporter, cycloheximide protein synthesis inhibition counterscreen; max response, %; 300,000 compounds, 12% hits; in the data active = max response mostly above about 13%, no sharp cut-off; inactive = mostly below about 14%; note: read at 38.3 µM for the half of the compounds with a filed dose
Of the large screens only hits and unclear results are named; the others gave an inactive call; ! = a repeat was not active.

CN(C)C(CNC(=O)c1ccc(NC(=O)c2cccs2)cc1)c1ccccc1 (stereo not given)	Marburg entry inh inconclusive
CC1(C)CC(=O)C=C(c2ccc(-c3cnc4ccccc4c3)cc2)C1=O	none (no result: Shiga toxin inh, LASV entry inh, Marburg entry inh, CHX counter)
COc1cc(C2NC(=S)NC(O)(C(F)(F)F)C2C(=O)c2cccs2)cc(OC)c1O (stereo not given)	Shiga toxin inh 11, CHX counter 40
O=C(c1cccc(Cl)c1)N1CCN(c2ccccn2)CC1	none
C(=N\Nc1nc(-c2ccccn2)nc2ccccc12)/c1ccccc1	none (no result: AMA1-RON2 inh, LASV entry inh, Marburg entry inh)
O=C1/C(=C\Nc2ccc(Cl)cc2)CCN1c1ncccn1	Shiga toxin inh 89, Marburg entry inh inconclusive, CHX counter 23
CCOc1cccc(/C=N/NC(=O)c2cc(-c3cccn3C)n[nH]2)c1O	LASV entry inh 22µM, Marburg entry inh inconclusive
CCOC(=O)c1cc(-c2ccc(F)cc2)n(CCC(=O)NC2CCC(C)CC2)c1C (stereo not given)	none (no result: Shiga toxin inh, AMA1-RON2 inh, Marburg entry inh, CHX counter)
CSc1ccc(NC(=O)NCc2cccnc2)cc1	Shiga toxin inh 39, LASV entry inh inconclusive, Marburg entry inh inconclusive, CHX counter 28
O=C(O)c1cccc(-c2ccc(/C=c3/sc4nc5ccccc5n4c3=O)o2)c1	Shiga toxin inh 70, CHX counter 44 (no result: LASV entry inh, Marburg entry inh)
O=C(CCS(=O)(=O)c1ccccc1)N1CCN(c2ccccc2F)CC1	Shiga toxin inh 110, LASV entry inh inconclusive, CHX counter 35
Cc1cc2c(C)nc(-c3ccccc3)nc2o1	Shiga toxin inh 106.7, CHX counter 39.1
O=C(Nc1nnc(-c2ccccc2Cl)o1)c1cccnc1	Shiga toxin inh 58, LASV entry inh inconclusive, CHX counter 19
COc1ccc(NC(=O)c2c(F)c(F)c(F)c(F)c2F)cc1Cl	none
Cc1cc(OCC(=O)N2CCCC2)ccc1Cl	Shiga toxin inh 52, LASV entry inh inconclusive, CHX counter 23
c1ccc2c3nnc4n(c-3nc2c1)CCCS4	CHX counter 30
CCN(CC)c1ccc(CN(C(=O)Cc2coc3ccc(C)cc23)C2CCS(=O)(=O)C2)cc1 (stereo not given)	LASV entry inh inconclusive (no result: Shiga toxin inh, AMA1-RON2 inh, CHX counter)
CC(Sc1nnc(-c2cccnc2)o1)C(=O)NC1CCCCC1 (stereo not given)	none (no result: Shiga toxin inh, LASV entry inh, Marburg entry inh, CHX counter)
Cc1c(C(=O)NC2CCN(Cc3ccccc3)C2)oc2ccc(Br)cc12 (stereo not given)	Shiga toxin inh 78, AMA1-RON2 inh inconclusive, LASV entry inh inconclusive, Marburg entry inh inconclusive, CHX counter 14
COc1ccc(Cl)cc1NC(=O)CCc1nc(-c2ccccc2F)no1	none
COCCNC(=O)C1(C)Cc2c(-c3ccc(N(C)C)cc3)ccnc2O1 (stereo not given)	none (no result: Shiga toxin inh, LASV entry inh, Marburg entry inh, CHX counter)
O=C(CN1CCOCC1)Nc1nc(-c2ccc(Cl)cc2)cs1	LASV entry inh 7.1µM, Marburg entry inh inconclusive
Cc1ccc(NC(=O)CCn2c(=S)oc3ccccc32)cc1	LASV entry inh inconclusive
Cc1ccc2c(c1)c1c(c(=O)n(-c3cccc(Cl)c3)c(=O)n1CC(=O)NCC1CCCO1)n2C (stereo not given)	none (no result: Shiga toxin inh, AMA1-RON2 inh, Marburg entry inh, CHX counter)
COc1cccc(NC(=O)CNC(=O)c2ccc(C)cc2)c1	none (no result: LASV entry inh, Marburg entry inh)
C=CCOC(=O)N[C@H](C(C(=O)OC)=C(C)NCc1ccccc1)c1cccc(OC)c1	none (no result: Shiga toxin inh, AMA1-RON2 inh, LASV entry inh, CHX counter)
CC(C)C(NC(=O)CSc1ccc(Cl)cc1)C(C)C	none
Cc1ccc(C(=O)Nc2ccc3oc(-c4ccncc4)nc3c2)c(Cl)c1	Marburg entry inh inconclusive (no result: Shiga toxin inh, AMA1-RON2 inh, CHX counter)
Cc1cn([C@H]2C=C[C@@H](CO)O2)c(=O)[nH]c1=O	Shiga toxin inh 162!, Marburg entry inh inconclusive, CHX counter 52!
COc1ccc2c(c1)C1=NN(/C(C)=C/C(C)=O)C(c3cccc(F)c3)C1CC2 (stereo not given)	none
CCOc1cc(C(=O)Nc2cccc3cccnc23)cc(OCC)c1OCC	Marburg entry inh inconclusive (no result: Shiga toxin inh, AMA1-RON2 inh, CHX counter)
O=C(Cc1ccc(Br)cc1)Nc1cccc(Cl)c1	CHX counter 21
O=C(Nc1cccc(C(F)(F)F)c1)Nc1nnc([C@@H]2C[C@H](O)[C@@H](CO)O2)s1	none (no result: Shiga toxin inh, LASV entry inh, Marburg entry inh, CHX counter)
CNc1oc(-c2ccccc2Cl)nc1P(=O)(c1ccccc1)c1ccccc1	LASV entry inh inconclusive, Marburg entry inh inconclusive
Cc1ccc(NC(=O)NCc2cccnc2)cc1C	none
Cc1ccc(NC2CC(=O)N(CCc3ccccc3)C2=O)cc1 (stereo not given)	LASV entry inh inconclusive, Marburg entry inh inconclusive, CHX counter 18
COc1ccc(-c2nnc(NC(=O)C3CCCO3)s2)cc1 (stereo not given)	Shiga toxin inh 130, CHX counter 38
CCN(C(=O)COC(=O)c1ccccc1O)c1nc2ccccc2s1	none (no result: Shiga toxin inh, CHX counter)
Cc1ccsc1/C=N/N1CCN(c2ccccn2)CC1	Shiga toxin inh 55, AMA1-RON2 inh inconclusive, Marburg entry inh inconclusive, CHX counter 31
Cc1nn(C)c(C)c1/C=C(/C(=O)C(C)(C)C)n1cncn1	LASV entry inh inconclusive, Marburg entry inh inconclusive
O=C(Nc1ccc([N+](=O)[O-])cn1)c1cccnc1	none (no result: Shiga toxin inh)
CC(OC(=O)c1cc(=O)c2cc(Cl)ccc2o1)C(=O)N1CCCC1 (stereo not given)	none (no result: Shiga toxin inh, CHX counter)
O=C(CSc1nnc(COc2ccccc2)n1-c1ccccc1)c1cccs1	LASV entry inh inconclusive, CHX counter 34
COC(=O)C1C(=O)c2c([nH]c(C(=O)OCC3CCCO3)c2C)CC1C (stereo not given)	Shiga toxin inh 58, CHX counter 23 (no result: LASV entry inh, Marburg entry inh)
CNC[C@H](NC[C@@H](NCCCc1ccccc1)c1ccccc1)[C@H](C)O	none (no result: LASV entry inh, Marburg entry inh)
Cc1ccc(NC(=O)CC2Oc3ccccc3NC2=O)c(C)c1 (stereo not given)	none (no result: LASV entry inh, Marburg entry inh)
O=C(CCn1c(=O)oc2ccccc21)Nc1nc2ccccc2s1	Shiga toxin inh 44, CHX counter 13 (no result: LASV entry inh, Marburg entry inh)
CSCC[C@H](NC(=O)OC(C)(C)C)C(=O)N/N=C/c1ccc2nccnc2c1	Marburg entry inh 3.2µM
Cc1ccc(S(=O)(=O)NNC(=S)NCCc2ccccc2)cc1	none (no result: LASV entry inh, Marburg entry inh)
Cc1ccc2oc(=O)c(/C=C(\O)c3ccccc3)nc2c1	none (no result: LASV entry inh, Marburg entry inh)
COC(=O)c1ccccc1NC(=O)CSc1nnc2cc(C)c3cc(C)cc(C)c3n12	none (no result: Shiga toxin inh, AMA1-RON2 inh, CHX counter)
COc1ccc(C(=O)NC(C)c2nnc(SCC(=O)NC3CCCC3)n2C)cc1 (stereo not given)	LASV entry inh inconclusive
c1ccc(-c2ccc(SCc3cccnc3)nn2)nc1	Shiga toxin inh 137, AMA1-RON2 inh inconclusive, CHX counter 27
COc1ccc(NC(=O)CSc2nc(N)c3cc4c(nc3n2)CCCC4)cc1	Shiga toxin inh 61, LASV entry inh inconclusive, Marburg entry inh inconclusive, CHX counter 47
COc1ccc2[nH]c(=O)c(CNc3cc(C)ccc3C)cc2c1	Shiga toxin inh 43, LASV entry inh inconclusive, Marburg entry inh inconclusive, CHX counter 14
O=C(c1ccc(F)c([N+](=O)[O-])c1)N1CC2CC(C1)c1cccc(=O)n1C2 (stereo not given)	Shiga toxin inh 105, CHX counter 44 (no result: LASV entry inh, Marburg entry inh)
O=C(c1ccc(S(=O)(=O)c2cccc(Cl)c2)c([N+](=O)[O-])c1)N1CCN(c2ccccn2)CC1	LASV entry inh inconclusive, Marburg entry inh 7.08µM, CHX counter 22.2
O=C(Cn1nnc(-c2ccc3c(c2)OCO3)n1)N1CCOCC1	Marburg entry inh inconclusive
CC(=O)Nc1ccc2nc(-c3cccn3C)[nH]c2c1	CHX counter 17 (no result: Shiga toxin inh)
Cc1nnc(N/N=C/c2cccc(OCc3ccc(Cl)c(Cl)c3)c2)n1N	Shiga toxin inh 47, LASV entry inh inconclusive, Marburg entry inh inconclusive, CHX counter 39
Cc1cccc(NC(=O)CSc2nc3ccccc3c(=O)n2C)c1	LASV entry inh inconclusive, Marburg entry inh 7.1µM
CSc1ccc(CNC(=O)Cc2ccc(NC(=O)C3=C(C)OCCS3)cc2)cc1	Shiga toxin inh 55, CHX counter 24 (no result: LASV entry inh, Marburg entry inh)
